# Assay results taken from PubChem BioAssay AID602247 (The Scripps Research Institute Molecular Screening Center, 2012).
# Screen size: about 360,000 compounds; about 80 (0.02%) were called active. The sample as a whole holds a higher share of actives than the screen did. A number with no mark means an inactive call.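 Rule for the calls: active = activation above the run cutoff, the mean activation of all test compounds plus 3 SD (cut at about 40% in these data); inactive = the rest.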
# Assay: nonselective calcium activators in parental CHO-K1 cells, primary screen, counter-screen for M1 PAM project, cell-based, Fluo-8 calcium fluorescence, full deck, 1536-well (AID 602247);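 note: peak over basal fluorescence ratio in a 140 s read after ATP addition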
# Details: parental CHO-K1, ATP EC20, Fluo-8 calcium fluorescence; at 3 µM; stronger effect = higher value; 0% at ATP EC20, 100% at ATP max
row,Structure (SMILES),activation
1,CC(=O)NC1C(Oc2ccc(C)cc2)OC2COC(c3ccco3)OC2C1O (centres undefined),-5.49%
2,Cc1ccc(Cn2cc(C(=O)NN)c(=O)c3ccc(F)cc32)cc1,-28.1%
3,CC1(C)O[C@@H]2[C@H](O1)[C@@H](CO)O[C@H]2n1c(N2CCCCC2)nc2c(N)ncnc21,11.6%
4,O=c1[nH]c(CCl)nc2cc(-c3ccc(Cl)cc3)sc12,13%
5,O=C1c2ccncc2C(=O)N1C1CCCCC1,15.5%
6,O=C(CCCCCn1c(=S)[nH]c2ccsc2c1=O)NC1CCCCC1,16.9%
7,Cc1cccc(CC2(O)C(=O)Nc3ccccc32)n1 (centres undefined),12.3%
8,CN[C@H](C(=O)NC[C@H]1O[C@@H](n2cnc3c(N)ncnc32)[C@H](O)[C@@H]1O)[C@@H](C)OCc1ccccc1,11.7%
9,COc1ccc(S(=O)(=O)N2CN(CCc3ccc(OC)c(OC)c3)c3nc4ccccc4nc32)cc1,1.88%
10,CC(NC(=O)COc1cccnc1[N+](=O)[O-])c1ccc(Cl)cc1Cl (centres undefined),-1.02%
11,CC(NC(=O)CN(C)S(=O)(=O)c1ccc(F)cc1)C1CC2CCC1C2 (centres undefined),9.24%
12,O=C(Nc1ccc(Br)cc1)c1cccc(NC(=O)C2C3CC4OC(=O)C2C4C3)c1 (centres undefined),9.66%
13,O=C(OC1CCOC1=O)c1ccc(-c2nc3ccccc3s2)s1 (centres undefined),10.6%
14,COc1ccc(S(=O)(=O)N2CCOCC2)cc1NC(=O)CSc1ncnc2ccccc12,-10.6%
15,O=C(O)c1cccc2c1C(=O)N(C1CCCCC1)C2,12.5%
16,C/C(N)=C(\C#N)C(=O)NCCc1ccccn1,21.8%
17,COc1ccccc1C(=O)N/C(=C/c1ccc2c(c1)OCO2)C(=O)Nc1cccc(C(=O)O)c1,-17.7%
18,CCOc1cc(/C=N/NC(=O)c2cc(-c3ccccc3)nc3ccccc23)ccc1O,40.7% (active)
19,Cc1cc(C)n(-c2nnc(C)n2NC(=O)c2cccc(Cl)c2)n1,9.43%
20,CCOc1ccccc1NC(=O)NC1CCCCCCC1,20%

row,Structure (SMILES),activation
1,CC(=O)NC1=NC(=O)CS1,15.2%
2,NC(=O)C1(Nc2ccc(-c3ccccc3)cc2)CCCC1,0.81%
3,COCCNC(=O)C1CCN(C(=O)C2CC(=O)N(c3ccc(C)cc3)C2)CC1 (centres undefined),7.97%
4,COc1cc(CCC(=O)N2CCN(c3ccccc3Cl)CC2)cc(OC)c1OC,15.8%
5,COc1ccc(-n2ncc3c2CC(C)(C)CC3NC(=O)CCc2c(C)noc2C)cc1 (centres undefined),-2.15%
6,CSc1ccccc1C(=O)OCC(=O)N1CCN(C(C)=O)CC1,15.7%
7,CC(=O)Nc1ccc(NC(=O)C2CCCN2S(=O)(=O)c2cccc(C(F)(F)F)c2)cc1 (centres undefined),-6.05%
8,Cc1ccc(NS(=O)(=O)c2c(C)[nH]c(=O)[nH]c2=O)cc1C,7.33%
9,COc1ccc(OC)c(NC(=O)CSc2nc3cccnc3n2C)c1,9.99%
10,CCn1nc(C)c(/C=N/NC(=O)Cc2ccc(Cl)cc2)c1C,10.4%
11,CCOc1cc(NC(=O)CCl)c(OCC)cc1NC(C)=O,10.9%
12,COc1ccc(CN2C(=O)CC(Cc3ccc(C)cc3)C2=O)cc1OC (centres undefined),0.86%
13,CCCCCc1c(Cc2ccccc2)ncn1CCc1ccccc1OC,3%
14,COCCCNS(=O)(=O)c1cccc(S(=O)(=O)c2cccc(S(=O)(=O)NCCCOC)c2)c1,-13.2%
15,S=C(Nc1ccc2c(c1)OCO2)N1CCCC1,12.1%
16,Cc1c(C#N)c2ncn(CC#N)c(=O)c2n1-c1ccccc1,10.7%
17,COc1ccc(S(=O)(=O)N2CCN(C(=O)c3cc(C)oc3C)CC2)cc1,20.2%
18,COc1ccc(NC(=O)NN2CCN(C)CC2)c(OC)c1,15.7%
19,NC1=NC(=O)C2(COC(c3ccccc3Cl)OC2)S1 (centres undefined),19%
20,Cc1ccc(NC(=S)Nc2ncccc2C)c(C)c1,14.7%

row,Structure (SMILES),activation
1,CC(C)(C)c1ccc(/C=C2\Oc3c(ccc(O)c3CN3CCN(CCO)CC3)C2=O)cc1,4.37%
2,O=C(OCC(=O)N1CCN(C(=O)c2ccco2)CC1)c1ccccc1Cc1ccccc1,8.99%
3,Cc1ccc(-c2ccc(C3=CC(=O)CC(C)(C)C3=O)cc2)cc1,8.88%
4,CC(C)NC(=O)c1ccccc1S(=O)c1ccccc1C#N (centres undefined),0.52%
5,C[C@@H]1CN([C@@H](C)CO)C(=O)c2cc(NS(C)(=O)=O)ccc2O[C@@H](C)CCCCO[C@H]1CN(C)C(=O)Nc1ccc2c(c1)OCO2,5.94%
6,COc1ccc(CCN2CC(C(=O)OCC(=O)NCc3ccccc3Cl)CC2=O)cc1OC (centres undefined),-3.82%
7,Cc1ccc(C2NC(=S)NC3=C2N2CCC3CC2)cc1 (centres undefined),12.6%
8,O=C1CC(C(F)(F)C(F)(F)C(F)(F)C(F)(F)F)=Nc2ccccc2N1,17.5%
9,CCOc1ccc(C(=O)Nc2ccc(S(=O)(=O)NCC3CCCO3)cc2)cc1OCC (centres undefined),-16.7%
10,CC(C)n1ncc2c(C(=O)NCc3ccccc3CN(C)C)cc(C3CC3)nc21,-12.7%
11,CCOc1cc2c(Cl)ncnc2c(OCC)c1OCC,-10.2%
12,CCOc1ccc(NC(=S)N2CCC(N(C)CC3CCCO3)CC2)cc1 (centres undefined),23.7%
13,Cc1ccc2nc(NC(=O)C3CSC4(C)CCC(=O)N34)sc2c1 (centres undefined),-12.5%
14,OCC(O)C1OCOC(C(O)CO)C1O (centres undefined),-2.45%
15,CCOc1ccccc1NC(=O)C1CCN(S(=O)(=O)c2c(C)nn(C)c2C)CC1,-1.01%
16,O=C(N[C@H]1C/C=C\C(c2cccc(F)c2)N(Cc2ccccc2)C(=O)C1)OCC1c2ccccc2-c2ccccc21 (some centres undefined),-2.24%
17,COc1cccc(CN2CCC(C(=O)NC(c3ccc4c(c3)OCO4)c3ccccn3)CC2)c1 (centres undefined),12.4%
18,CCn1c(SCC(=O)Nc2ccc(OC)c(OC)c2)nnc1-c1c[nH]c2ccccc12,22.7%
19,CCOC(=O)c1sc(N)c(C#N)c1COC(=O)C1=COCCO1,-16.5%
